Potency estimated from few doses data for 8 compounds are collected here from publication PMC11062922 (Nature Chemical Biology, 2023).

SMILES strings stand for the structures.

The subject of one assay is EGFR. On the set-up: species or system human, MV4-11 + K-562 + COLO205 + SK-N-BE2 + OVCAR-8. The settings on record: read-out: apparent Kd; compound concentrations: 100 nM and 1000 nM (sheet 'Samples'), CATDS: 1; n = 1.
In the case of `CCNC(=O)O[C@H]1CN[C@H](C#Cc2cc3ncnc(Nc4ccc(OCc5cccc(F)c5)c(Cl)c4)c3s2)C1` [GSK192082A], the potency estimated from few doses is 177 nM.
Regarding `Nc1ccc(C#Cc2cncnc2Nc2ccc(OCc3cccc(F)c3)c(Cl)c2)cc1` [GW659893X], the potency estimated from few doses was 404 nM.
As to `CS(=O)(=O)CCNCc1ccc(-c2ccc3ncnc(Nc4ccc(OCc5ccccc5)cc4)c3c2)o1.Cl` [GW458787A], the potency estimated from few doses is 34.2 nM.
In the case of `COc1cc2ncnc(Nc3ccc(OCc4ccccc4Br)c(Cl)c3)c2cc1OC.Cl` [GI261590A], the potency estimated from few doses is 2230 nM.

The assay is the same for the next values; noted with them: read-out: apparent Kd; compound concentrations:100 nM and 1000 nM (sheet 'Samples'); n = 1.
On to `COc1cc2ncnc(Nc3ccc4c(cnn4Cc4ccccc4)c3)c2cc1OC.Cl` [GW282449A], for which the potency estimated from few doses was 1.29 nM.
Regarding `Cl.O=C(O[C@H]1CN[C@H](C#Cc2cc3ncnc(Nc4ccc5c(cnn5Cc5ccccc5)c4)c3s2)C1)N1CCOCC1` [GSK200398A_KCGS], the potency estimated from few doses is 26.7 nM.
In the case of `Cl.c1ccc(Cc2nc3ccc(Nc4ncnc5ccccc45)cc3[nH]2)cc1` [GR269666A_KCGS], the potency estimated from few doses is 76 nM.

The next assay relates to RIPK2. Further details: species or system human, MV4-11 + K-562 + COLO205 + SK-N-BE2 + OVCAR-8. The settings on record: read-out: apparent Kd; compound concentrations:100 nM and 1000 nM (sheet 'Samples'); n = 1.
For `Cn1c(=O)c(-c2ccccc2Cl)cc2cnc(NC3CCOCC3)nc21` [RO3303470-000], the potency estimated from few doses is 503 nM.
Still for that read-out and setting: the figure for `COc1cc2ncnc(Nc3ccc4c(cnn4Cc4ccccc4)c3)c2cc1OC.Cl` [GW282449A] is 210 nM; for `Cl.O=C(O[C@H]1CN[C@H](C#Cc2cc3ncnc(Nc4ccc5c(cnn5Cc5ccccc5)c4)c3s2)C1)N1CCOCC1` [GSK200398A_KCGS] it is 936 nM.
